Experimental data published in PubChem BioAssay (NCI).
Compounds without any hit were thinned out: in the full panel of roughly 83,000, 20% have a hit.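 Compound tested at a single concentration for 48 hours in 96-well plates; a percent growth value below 10 was scored as active.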 Values without a mark were called inactive. Activity calls are given as the source filed them.

What was measured:
Assay in all cases: NCI-60 one-dose screen, 48 h (100 = growth as untreated, 0 = no growth, -100 = all killed)
Conditions in all cases: 10 µM unless noted
DU-145 prostate = system: DU-145 prostate
K-562 leukemia = system: K-562 leukemia
MALME-3M melanoma = system: MALME-3M melanoma
MDA-MB-231 breast = system: MDA-MB-231 breast
RXF 393 renal = system: RXF 393 renal
SF-268 CNS = system: SF-268 CNS
SF-295 CNS = system: SF-295 CNS
SF-539 CNS = system: SF-539 CNS
UACC-257 melanoma = system: UACC-257 melanoma
M14 melanoma = system: M14 melanoma
HCT-15 colon = system: HCT-15 colon
HT29 colon = system: HT29 colon
SNB-19 CNS = system: SNB-19 CNS
U251 CNS = system: U251 CNS
PC-3 prostate = system: PC-3 prostate
SK-MEL-5 melanoma = system: SK-MEL-5 melanoma
UACC-62 melanoma = system: UACC-62 melanoma
LOX IMVI melanoma = system: LOX IMVI melanoma
SK-MEL-28 melanoma = system: SK-MEL-28 melanoma

SMILES | growth (DU-145 prostate) [%] | growth (K-562 leukemia) | growth (MALME-3M melanoma) | growth (MDA-MB-231 breast) | growth (RXF 393 renal) | growth (SF-268 CNS) [%] | growth (SF-295 CNS) [%] | growth (SF-539 CNS) | growth (UACC-257 melanoma) [%] | growth (M14 melanoma) [%] | growth (HCT-15 colon) | growth (HT29 colon) | growth (SNB-19 CNS) [%] | growth (U251 CNS) [%] | growth (PC-3 prostate) [%] | growth (SK-MEL-5 melanoma) [%] | growth (UACC-62 melanoma) | growth (LOX IMVI melanoma) | growth (SK-MEL-28 melanoma) [%]
CCN(CC)CCOc1ccc(/C(=C(/C)c2ccccc2)c2ccc(OC(C)=O)cc2)cc1 | 105 | 87.2% | 99.1% | 108% | 100% | 93.2 | 103 | 101% | 120 | 98.3 | 80.2% | 67.2% | 107 | 103 | 96.9 | 100 | 103% | 102% | 105
COc1ccc(-c2nc(-c3nc4cc(C)c(C)cc4[nH]3)cc3c2[nH]c2ccccc23)cc1 | 84.7 | 11.4% | 73.1% | -49.5% (active) | -63.8% (active) | 80.5 | 25.4 | 5.88% (active) | 89.1 | 70.2 | 3.41% (active) | 1.21% (active) | 82.7 | 10.5 | 40.9 | 45.7 | -0.969% (active) | -31.6% (active) | 39.5
Fc1ccc(-c2nc(-c3nc4ncccc4[nH]3)cc3c2[nH]c2ccccc23)cc1F | 49 | 78.5% | 78.5% | 53.9% | 73.1% | 71.1 | 86.9 | 79.6% | 92.2 | 78.8 | 54.7% | 39.1% | 102 | 81.9 | 73.3 | 28.3 | 79.9% | 48.5% | 94
CCN(CC)CCOC(=O)C(c1ccccc1)(c1ccccc1)C(C)C | 99 | 85.7% | 95.1% | 74.3% | 95.6% | 86.1 | 91.1 | 107% | 63.2 | 106 | 95.9% | 61.4% | 97.1 | 87.2 | 69 | 90.6 | 100% | 71.5% | 106
O=C(NCCNc1nccc(-n2ccc3cccnc32)n1)c1ccc(C(F)(F)F)cc1 | 111 | 99.8% | 108% | 97.7% | 110% | 97.8 | 101 | 107% | 108 | 102 | 104% | 113% | 104 | 99.8 | 102 | 101 | 94.6% | 99.4% | 105
Cc1ccc(S(=O)(=O)Nc2c(Br)cc(Br)cc2C(N)=O)cc1 | 113 | 119% | 87.4% | 103% | 93.1% | 109 | 97.3 | 101% | 107 | 94.5 | 103% | 128% | 90.2 | 106 | 96.3 | 99.9 | 98.5% | 102% | 100
C=C1C(=O)O[C@H]2[C@H]1CC/C(Cn1cc(CNC(=O)c3cc4ccccc4[nH]3)nn1)=C\CC[C@@]1(C)O[C@@H]21 | 52.2 | 2.12% (active) | 0.0965% (active) | 60.9% | 24.5% | 68.5 | 110 | 6.92% (active) | 61.7 | 57.8 | 79.8% | 11.4% | 81.5 | 67.6 | 70.2 | 64.4 | 49.8% | -23.6% (active) | 54.4
